Test results from ChEMBL document CHEMBL3988442, “University of Dundee, Small-Polar-MMV Screening Library” (2021).
The campaign covered roughly 48,000 compounds. About 13,000 (27%) showed an effect of 50% or more. The list shows a part of the results.

Each compound was assayed on Wolbachia pipientis (assay: Anti-Wolbachia Cell-Based Screen). Conditions: 5 µM.
Assay type: functional
Design: scale not given: in the data most compounds retested in dose-response had high values

SMILES | Percent Effect [%]
CCC(C(=O)NCc1noc(Cc2cccs2)n1)n1cccn1 (stereo not drawn) | -1.383
Cc1ccc(CN(C)C(=O)NCC(C)(C)CCS(C)(=O)=O)s1 | -3.781
O=C(NC1CCC1)[C@@H]1C[C@@H]2CCN(CCc3ccccc3)C[C@H]2O1.O=C(O)C(F)(F)F | 2.186
CCOc1cc(C(=O)N2CCCC(c3noc(C(C)C)n3)C2)ccn1 (stereo not drawn) | 127.2
OC1CCCN(Cc2cn(CC3CCN(C4CCSCC4)CC3)nn2)C1 (stereo not drawn) | -15.38
CCOc1ccc(Cl)cc1C(C(=O)O)N1CCCC1 (stereo not drawn) | -26.77
CC(C)(O)CN1CCN(C(=O)COC2CCCC2)CC1 | -11.71
CN(Cc1cccc(OC(F)(F)F)c1)C(=O)Cc1ccon1 | -6.414
Cc1nc(N2CCCC2)nc2c1CN(C(=O)NC(C)C)CC2 | 102.9
COc1ccc(NC(=O)Nc2c(O)c3ccccc3oc2=O)cc1 | 106
COCCN(Cc1ccco1)Cc1nc(-c2ccsc2)no1 | 17.38
N#CC1COCCN1C(=O)c1ccc2[nH]cnc2c1 (stereo not drawn) | 108.9
Cc1ccnc(NC(=O)c2ccc(C)o2)c1 | -0.4749
COc1ccc(Cc2nnc(SC)o2)cc1OC | -1.582
O=C(NCC1CC1)C1CCC2(CN(C(=O)c3ccno3)C2)O1 (stereo not drawn) | -9.78
COc1ccccc1NCC(=O)NCc1cc[nH]n1 | 15.35
O=C(c1sccc1Br)N1CCOCC1 | 7.49
O=C(CCC1CCCO1)N1CCc2nc(-c3cnccn3)nc(O)c2C1 (stereo not drawn) | 116.1
Cn1cccc1C(=O)N1C[C@@H]2C[C@@H](c3nc(C4CC4)cs3)O[C@@H]2C1.O=C(O)C(F)(F)F | 215.5
Nc1cc(CC2COc3ccccc3C2)ccn1 (stereo not drawn) | -18.54
COCC1CN(S(=O)(=O)N(C)C)Cc2ncn(CC3CC3)c21.O=C(O)C(F)(F)F (stereo not drawn) | 108.7
CCN1CCC(NC(=O)CN2CCc3c(ncn3C)C2)CC1 | -0.1158

SMILES | Percent Effect [%]
CCC(CC)CN1C[C@@H]2OCCN(Cc3cnn(C)c3)[C@@H]2C1 | -7.114
Cc1cccc(CN2CCCC2c2cncc(Nc3nncs3)n2)c1 (stereo not drawn) | 111.5
CN(C)CC1(O)CCN(C(=O)c2cnc(CN3CCCC3)s2)C1 (stereo not drawn) | -12.27
CC(C)c1nn(C)c(N(C)C)c1CNCC(O)c1ccccc1F (stereo not drawn) | -5.015
CC(C)C(NC(=O)NCCNc1ncccn1)c1cccs1 (stereo not drawn) | 99.08
CN(c1cccc(C#N)c1)S(=O)(=O)c1cc(C(=O)O)ccc1Cl | -8.921
CCCc1nc(C)c(C(=O)NCC2CCN(C3CC3)C2)s1 (stereo not drawn) | 9.564
COCc1noc(-c2nn(-c3ccc(F)c(F)c3)c3c2CCC3)n1 | -11.94
CC(C)c1noc(C(C)N2CCN(CCCN3CCCC3=O)CC2)n1 (stereo not drawn) | 113.6
COc1ccc(-n2c(CCC(=O)O)nc3ccccc32)cc1CO | -17.89
CNC(=O)N1CCC2(CC1)CN(C(C)C)Cc1cc(F)ccc12.Cl | -6.692
CCN1C(=O)CC[C@@H]2[C@H]1CCN2C(=O)Cc1cccc(OC)c1 | -2.508
O=C1CC(NS(=O)(=O)N2CCOCC2)CN1Cc1ccccc1 (stereo not drawn) | 1.886
Cc1cc(F)ccc1CN1CCCC2(C1)OCCO2 | -1.552
Cl.c1nc(CCC2CCCN2)cc(N2CCCOCC2)n1 (stereo not drawn) | -10.48
O=C(Cn1cnnn1)Nc1ccc(F)cc1OCC1CC1 | 11.02
COCCCn1ccc(NCc2cnc(C(C)(C)C)s2)n1 | 1.35
CC(C)OCCSCc1nnc(-c2cccc(F)c2)o1 | -1.35
CCN(CC)C1(Cc2cc(COC)on2)COC1 | -6.864
COc1ccc(-c2cnc(CN3CCCC3CO)o2)cc1 (stereo not drawn) | -7.324
O=C(c1csc(Br)c1)N1CCCC(n2ccnc2)C1 (stereo not drawn) | -1.444
Cn1nnc2c(sc3nc(N4CCOCC4)c4c(c32)CCC4)c1=O | 117

SMILES | Percent Effect [%]
CNC(=O)c1ccc(CN(C(C)C)C(C)C)o1.Cl | -8.523
O=C(c1cnc(COc2ccccc2)nc1O)N1CCOCC1 | 1.405
CCOc1ccc(NC(=O)Nc2cc(N3CCCCC3)ncn2)cc1 | 16.35
Cc1cc(CN(C)C(=O)NC2CCS(=O)(=O)C2)no1 (stereo not drawn) | 4.321
Cc1cc(N(C)C)nc(C2CCNC2)n1.Cl.Cl (stereo not drawn) | 120.8
Cc1ncc(CNC2CCCN(Cc3noc(C4CC4)n3)C2)s1 (stereo not drawn) | -12.11
Cc1noc(C)c1C(=O)N1CCC(c2[nH]ncc2S(C)(=O)=O)C1 (stereo not drawn) | 95.01
COCc1nc(N(C)C)ncc1C(=O)NC(C)C | 11.32
CC(=O)N1CC[C@@H]2CN(Cc3ccncc3)S(=O)(=O)[C@@H]2CC1.O=C(O)C(F)(F)F | -10.18
Cc1nn(C)c(N(C)C)c1CNCc1nnc2n1CCCCC2.Cl | 5.74
COCCN1CCN(C(=O)C(c2cccc(F)c2)N(C)C)CC1 (stereo not drawn) | -2.953
O=C(Nc1ccccc1Cn1cncn1)C1CCN(C2CCCCC2)C1 (stereo not drawn) | -3.545
CN(CCCc1cc(-c2cccc(F)c2)n[nH]1)C(=O)CCn1cncn1 | 11.69
O=C(NCc1cccs1)[C@]12COC[C@H]1CN(c1ncccn1)C2.O=C(O)C(F)(F)F | -12.11
CN(C)CC(=O)N1CCOC2(CCCN(c3ncccc3F)C2)C1.O=C(O)C(F)(F)F.O=C(O)C(F)(F)F (stereo not drawn) | 6.33
Cc1nn(C)c(C)c1-c1ccnc(N(C)Cc2noc(C(C)C)n2)n1 | -9.96
Cc1nsc(NC2CCOC3(CCCCC3)C2)n1 (stereo not drawn) | -0.6251
O=C1CCc2cc(-c3csc(CCN4CCCC4=O)n3)ccc2N1 | -1.736
CN(C)Cc1ccnc(C2CN(CCc3ccccc3)CCO2)n1 (stereo not drawn) | 102.6
O=C(NC1CC1)N1CCOCC2(C1)CN(c1ccccc1)C(=O)CO2 (stereo not drawn) | 106.4
COC(=O)c1ccc(NC(C)c2ccc3c(c2)CCC(=O)N3)nn1 (stereo not drawn) | 54.02
O=C(c1ccc[nH]1)N1CCOCC2(C1)CN(c1ccccc1)C(=O)CO2 (stereo not drawn) | 99.07

SMILES | Percent Effect [%]
Cc1nn(CC(C)C)c(N(C)C)c1CNCc1cc2ccccc2[nH]1 | 5.6
N#Cc1cccc(NC(=O)N[C@H](CO)Cc2ccc(O)cc2)c1 | -17.39
Cc1ccc(CNCc2nnc3n2CCCC3C(F)(F)F)s1 (stereo not drawn) | -0.9896
CC(C)(C)c1n[nH]c(C2CN(C(=O)c3ccsc3)CCO2)n1 (stereo not drawn) | -3.296
Cc1nc(C)c(COc2ccc(S(=O)(=O)N(C)C)cc2)s1 | 94.55
CC(C)NC(=O)c1cc(Br)cc(S(=O)(=O)N2CCOCC2)c1F | -9.649
COCCN(C)C[C@@H]1CN(c2nnc(C(C)C)s2)C[C@@H]1CO | 6.543
CN(Cc1ccc(-n2cccn2)cc1)c1cc(N)nc(N)n1 | -3.397
CNC(=O)c1cccc(NC(=O)CN2CCN(S(C)(=O)=O)CC2)c1 | 1.111
CCN1CCN(c2ccc(F)cc2C(C)NCc2noc(C)n2)CC1 (stereo not drawn) | 6.672
NC(=O)c1sc2ccccc2c1C1CCN(S(=O)(=O)N2CCOCC2)C1 (stereo not drawn) | 162.8
Cc1nc2c(cc1C(=O)O)CCN(CC1CC1)CC2.O=C(O)C(F)(F)F.O=C(O)C(F)(F)F | -6.324
Cn1c2c(ccc1=O)CCN(Cc1ccoc1)CC2.O=C(O)C(F)(F)F | 97.4
O=C(O)C(F)(F)F.O=S(=O)(c1cccs1)N1Cc2nc(CN3CCCC3)oc2C1 | 87.16
Cc1n[nH]c(C2CN(Cc3csc(C4CCCC4)n3)CCO2)n1 (stereo not drawn) | 6.822
CC(C(=O)NC1CC1)S(=O)(=O)Cc1csc(-c2cccs2)n1 (stereo not drawn) | -10.04
O=C(O)C(F)(F)F.O=C([C@H]1C[C@@H]2CCN(c3cccc(F)c3)C[C@H]2O1)N1CCCCO1 | 96.52
Cc1ccc(N(C)CC(O)COCc2ccccc2F)c(C)c1 (stereo not drawn) | 0.5576
CCCc1cc(N2CCC(NC3CCOCC3)CC2)nc(C)n1 | 29.8
CC(NC(N)=O)C(=O)N(C)CCCc1cc(-c2ccccc2)no1 (stereo not drawn) | -0.2623
CN(C)[C@@H]1CN(C(=O)CCc2ccccc2)[C@@H]2CCCO[C@H]12.O=C(O)C(F)(F)F | 98.44
Cc1cc(C)n(-c2ccc(C(=O)NCc3cncn3CC(C)C)cc2)n1 | -4.296

SMILES | Percent Effect [%]
O=C(c1ccccc1)N1CCN(CC2CCOc3ccccc3C2)CC1 (stereo not drawn) | -9.678
O=C(Cc1ccc2c(c1)CCO2)N1CCCC1Cn1cccn1 (stereo not drawn) | 102
Cc1nc(-c2cccc(N3CCC(N[C@@H]4CCOC4)CC3)c2)cs1 | 61.49
O=C(Nc1ncc[nH]1)c1cc(-c2cccnc2)n[nH]1 | 118.3
COc1ccccc1C(=O)N1CCN(C(=O)CCCc2cn[nH]c2)CC1 | 9.231
CCCc1nc(C(C)(C)NC(=O)C2CC(=O)N(CC3CC3)C2)no1 (stereo not drawn) | -6.715
O=S(=O)(c1cccnc1)N1C[C@@H]2COC[C@]2(COCC2CC2)C1 | 5.387
CC(C)SCc1cccc(NC2CCN(C)C2=O)c1 (stereo not drawn) | -2.094
CC(CN1CCCC1)C(=O)NCC1CCN(c2cnn(C)c(=O)c2)CC1 (stereo not drawn) | -3.002
CS(=O)(=O)c1cc(Cl)cnc1C1CCN(C(=O)C2CCOCC2)CC1 | 98
Cc1cnc(CN2CCCCC2c2nc(-c3ccccc3)no2)cn1 (stereo not drawn) | 19.76
COc1c(CNC2CCN(c3ncccn3)CC2)c(C)nn1C | 109.2
O=C(Nc1c(N2CCCC2)cccc1N1CCCC1)c1cnccn1 | -1.067
c1cc(NCc2ccsc2)cc(-c2nnc[nH]2)c1 | -4.767
CCc1ccc2c(c1)C(CCNC(=O)Cc1ccc(F)cc1)C(=O)N2 (stereo not drawn) | 3.277
O=C(c1cccnc1-n1cncn1)N1CCN(CC(F)(F)F)CC1 | -6.052
Cc1cncc(C(=O)N2CCCCC2c2nc(C)cs2)c1 (stereo not drawn) | 6.279
Cc1nn(C)cc1CN1CCC(c2ncc(Cl)cc2S(C)(=O)=O)CC1 | 110.1
COC[C@H]1CNC(=O)[C@@H]2CCN(Cc3ccc(F)cc3)CC[C@H]12.O=C(O)C(F)(F)F | -11.52
OC1CCN(c2nc(-c3ccccc3)no2)CC1 | -0.7688
